Screening data deposited in PubChem by ICCB-Longwood Screening Facility, Harvard Medical School.
Only a selection was taken, and hits are over-represented in it overall.
MgrA-DNA mod = modulators of Staphylococcus aureus MgrA DNA binding; fluorescence polarization; inhibition, % (no concentration beside the values); hit rate 0.13% among 84,000; AID 602314; in the data active means inhibition above about 30%, passing the limit was not always enough;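 further: 0% = protein plus DNA without compound and 100% = DNA alone without protein; higher means less MgrA bound to DNA so lower polarization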
* hit, by the source's call; + = active, no number.

SMILES | MgrA-DNA mod
Oc1ccc(C=NCC2CCCN3CCCCC23)c(O)c1 (stereo not given) | 4
OC(c1ccccc1)C1CCCCC1 (stereo not given) | 0
N#CC1(C#N)[C@H](c2ccoc2)[C@@H](C(=O)Oc2ccccc2)N2c3ccccc3C=C[C@@H]21 | 0
N#Cc1c(-c2ccco2)cc(-c2ccco2)[nH]c1=O | 56*
Cc1ccc(C2=NS(=O)(=O)N(C)C(C(=O)N3CCc4ccccc4C3)=C2)cc1 | -1
COc1ccc(C2Sc3ccccc3N(CCN(C)C)C(=O)C2OC(C)=O)cc1 (stereo not given) | 1
CCOC(=O)c1ccc(-c2ccc(/C=C3\C(=O)N(c4cccc(Cl)c4)N=C3C)o2)cc1 | -3
O=C1C=C(C(F)(F)F)c2ccc(NC3CCCCC3)c3cccc1c23 | 56*
Cc1ccccc1NC(=O)COC(=O)c1ccccc1C(=O)c1ccccc1 | 0
CN(C)c1nn(C(=O)NC(C)(C)C)cc1-c1ccccc1 | -1
Cc1ccc(OCc2nnc(SCc3cccc(C#N)c3)n2N)cc1C | 6
Cc1ccc(C)n1C(CC(=O)O)c1ccsc1 (stereo not given) | 61*
Cc1cc(NC(=O)C(C)(C)C)n(C)n1 | -1
O=C(/C=C/c1ccccc1)/C=C/c1ccco1 | 33
Cc1ccc(S(=O)(=O)N2CCN(S(=O)(=O)c3ccc(C)cc3)CC2)cc1 | 0
O=C(O)c1cc2c3c(c1)C1C=CCC1C(c1ccccc1F)N3CC1CC=CC21 (stereo not given) | 74*
O=S(=O)(c1cccc(C(F)(F)F)c1)N1CCCC1c1cccnc1 (stereo not given) | 2
Cc1ccccc1C1C2=C(CCCC2=O)OC2=C1C(=O)CCC2 | -1
C=CCn1c(=N)n(CC(O)COc2ccc(C)cc2)c2ccccc21 (stereo not given) | 2
O=C1C=CC(=O)C(Sc2nnnn2-c2ccccc2)=C1 | 75*
CC(C)(C)NC(=O)C1CC2CCCCC2CN1C(=O)c1ccno1 (stereo not given) | -2
O=C(COCC(=O)N1CCCC1)N1CCCC1 | 2
O=C1COc2ccc(C(=O)CSc3nnc(-c4ccoc4)c(-c4ccoc4)n3)cc2N1 | 44
CCc1cc2cc(C)cc(C)c2nc1SCC(=O)N1CCN(C(=O)c2ccco2)CC1 | 2
O=C(CBr)Nc1cccc(C(F)(F)F)c1 | -2
SMILES | MgrA-DNA mod
COc1ccc([C@H]2Sc3ccccc3N(CCN(C)C)C(=O)[C@H]2OC(C)=O)cc1 | 96*
COc1ccc(C=NN2CCN(Cc3ccccc3)CC2)c(OC)c1OC | 0
Cc1cc(-c2ccccc2N)nc2ccccc12 | -4
O=C1c2ccccc2C(=O)c2c1cccc2-c1cccc2c1C(=O)c1ccccc1C2=O | 1
Cc1ccc(S(=O)(=O)Nc2ccc(Br)cc2C(NCC(=O)O)c2ccccc2)cc1 (stereo not given) | 2
COC(=O)c1cccc2c1C(=O)c1ccccc1-2 | -1
c1ccc(-c2ccc(-c3csc(-c4cccnc4)n3)cc2)cc1 | 0
C=Cc1c(C)/c2[n-]/c1=C\c1[n-]c(c(CC)c1C)/C=c1\[n-]c3c(c1C)C(=O)C(C(=O)[O-])C=3c1[n-]c(c(C)c1CCC(=O)[O-])\C=2.[Cu].[Na+].[Na+] (stereo not given) | 88*
COc1ccc(Br)cc1C(=O)Nc1ccc(-c2nc3ccccc3o2)c(O)c1 | -1
CNC(=S)Nc1ccc(C)cc1 | -1
CCN1C(=O)CC(c2ccc(OC)cc2)Sc2ccccc21 (stereo not given) | -2
CCOC(=O)Cc1cc(C)[nH]c1C(=O)OCC | -1
COc1cccc(/C=C2\C(=O)NC(=O)N(c3cccc(OC)c3)C2=O)c1 | -6
Cc1cc(C)c(CS/C(N)=N/N)c(C)c1 | 0
O=C(O)c1cc(N2N=C(C(F)(F)F)/C(=C/c3ccc(-c4ccccc4)o3)C2=O)ccc1Cl | 58*
Cc1ccc(-c2nn(-c3ccccc3)cc2/C=C2\SC(=S)NC2=O)cc1 | 4
COC(=O)c1c(I)cnn1C | -5
Cc1ccc(-n2nc(C)c3c(C)c(CCC(=O)NCC4CCN(C5CCCC5)C4)c(C)nc32)cc1C (stereo not given) | -1
CN(C)Cc1cc(O)c(CN(C)C)cc1O | 55*
O=C(CN1CCCCCCC1)Nc1ccc2c(c1)OCO2 | -4
CC(C)C1Nc2ccc(C(=O)O)cc2C2C=CCC21 (stereo not given) | 21
CN1CCN(C(=O)CCCCl)CC1 | -3
Cc1ccc(-c2ccc(/C=c3\sc4nc5ccccc5n4c3=O)o2)c(Br)c1 | -3
C/C(=N\NC1=NCCN1)c1ccc(F)cc1 | -1
Cc1ccc(SCCC(=O)NCCc2ccc(F)cc2)cc1 | -2
SMILES | MgrA-DNA mod
Cc1nc2ccccn2c1-c1ccnn1C(=O)c1ccno1 | 41*
O=C(c1cccc2c1NC(c1ccc(Br)cc1)C1CC=CC21)N1CCOCC1 (stereo not given) | 1
COc1ccc(S(=O)(=O)N2CCN(Cc3cccc(F)c3)CC2)c(OC)c1 | -1
CC1=NN(c2cccc(C(=O)O)c2)C(=O)/C1=C\c1ccc(-c2ccc(Cl)c(C(=O)O)c2)o1 | 8
Nc1cccc2c1C(=O)c1ccccc1-2 | 53*
O=C1c2ccccc2C(=O)c2c(NC3CCCCC3)ccc(Nc3ccc(Oc4ccccc4)cc3)c21 | -3
COC(=O)C1=C(C)N2[C@@H](C=C1)[C@@](C#N)(C(N)=O)[C@@H](c1ccccc1)[C@@H]2C(=O)OC | 60*
O=S(=O)(c1ccc2c(c1)OCCO2)N1CCCCC1c1cccnc1 (stereo not given) | 58*
FC(F)(F)c1ccccc1N=CNc1ccccc1C(F)(F)F | -1
S=C(NCc1ccco1)Nc1ccc2nc(-c3ccccn3)c(-c3ccccn3)nc2c1 | -3
CC[n+]1ccc(C)c2ccccc21 | 0
COc1cc(/C=C2\SC(=Nc3cc(C)cc(C)c3)NC2=O)c([N+](=O)[O-])cc1OC | 3
Cc1cc(C)c2nc(N3CCCN(C(=O)c4ccco4)CC3)c(C#N)cc2c1 | 49*
CCOc1cccc(=O)c2c(C)n(-c3ccc(OC)cc3)c(C)c12 | 2
O=C(O)c1ccc(N2CCCC2)cc1 | -6
CCN1CCC(NC(C)c2ccc(OC)cc2)CC1 (stereo not given) | 0
CC(C)(C)c1ccc(OCCCC(=O)O)cc1 | -1
O=C(/C=C/c1ccco1)/C=C/c1ccco1 | 98*
Cc1sc2nc(CN3CCN(C(=O)c4ccco4)CC3)n(C(=O)c3ccco3)c(=O)c2c1C | -2
Cn1cc(CC(=O)NCCN2CCN(c3cccc(Cl)c3)CC2)c2ccccc21 | 1
Cc1cc(Cl)ccc1OCC(=O)NCC12CC3CC(CC(C3)C1)C2 | -2
O=c1oc2ccccc2cc1C1=NC(=S)NC(c2ccc3c(c2)OCO3)C1 (stereo not given) | 4
CC(C)c1ccc(S(=O)(=O)Nc2cc(SCC(=O)O)c(O)c3ccccc23)cc1 | 90*
CC1=NN(c2cccc(C(=O)O)c2)C(=O)/C1=C/c1ccc(-c2cccc(Cl)c2C)o1 | 96*
CCCOc1ccc(C2NC(=O)NC(C)=C2C(=O)OCCc2ccccc2)cc1OC (stereo not given) | -1
SMILES | MgrA-DNA mod
COCCOC(=O)C1=C(C)N(Cc2ccccc2)C(=O)NC1c1ccc(OCc2ccccc2)cc1 (stereo not given) | 1
COc1cccc(NC(=S)Nc2ccc(N(C)C)cc2)c1 | -2
CC(C)(C)c1ccc(C(=O)O/N=C/c2ccc3c(c2)OCO3)cc1 | 2
OC1(c2ccccc2)CCOCC1 | -1
CN1C(=O)/C(=C/c2ccc(-c3ccc(C(=O)O)cc3)o2)c2ccccc21 | 6
Cc1ccc(C)n1-c1ccc(C(=O)O)cc1 | 100*
O=S(=O)(c1ccc2nsnc2c1)N1CCCCC1c1cccnc1 (stereo not given) | -2
O=C(O)CN1C(=O)/C(=c2/sc3nc4ccccc4n3c2=O)c2cc(Br)ccc21 | 3
